{"source": "the supplement of paper PMC10382584", "about": "“Macrocyclization of linear molecules by deep learning to facilitate macrocyclic drug candidates discovery” (Nature Communications, 2023)", "data": [{"compound": "Cc1cnc(Nc2ccc(OCCN3CCCC3)cc2)nc1Nc1cccc(S(=O)(=O)NC(C)(C)C)c1 [Fedratinib]", "assay": "percent of DMSO control binding (KINOMEscan); higher = weaker binding / less inhibition; extreme values may be limits of the assay", "conditions": "concentration: 100 nM", "units": {"percent of DMSO control binding": "%"}, "values": [{"target": "FLT1 (UniProt P17948)", "sequence (P17948 whole entry)": "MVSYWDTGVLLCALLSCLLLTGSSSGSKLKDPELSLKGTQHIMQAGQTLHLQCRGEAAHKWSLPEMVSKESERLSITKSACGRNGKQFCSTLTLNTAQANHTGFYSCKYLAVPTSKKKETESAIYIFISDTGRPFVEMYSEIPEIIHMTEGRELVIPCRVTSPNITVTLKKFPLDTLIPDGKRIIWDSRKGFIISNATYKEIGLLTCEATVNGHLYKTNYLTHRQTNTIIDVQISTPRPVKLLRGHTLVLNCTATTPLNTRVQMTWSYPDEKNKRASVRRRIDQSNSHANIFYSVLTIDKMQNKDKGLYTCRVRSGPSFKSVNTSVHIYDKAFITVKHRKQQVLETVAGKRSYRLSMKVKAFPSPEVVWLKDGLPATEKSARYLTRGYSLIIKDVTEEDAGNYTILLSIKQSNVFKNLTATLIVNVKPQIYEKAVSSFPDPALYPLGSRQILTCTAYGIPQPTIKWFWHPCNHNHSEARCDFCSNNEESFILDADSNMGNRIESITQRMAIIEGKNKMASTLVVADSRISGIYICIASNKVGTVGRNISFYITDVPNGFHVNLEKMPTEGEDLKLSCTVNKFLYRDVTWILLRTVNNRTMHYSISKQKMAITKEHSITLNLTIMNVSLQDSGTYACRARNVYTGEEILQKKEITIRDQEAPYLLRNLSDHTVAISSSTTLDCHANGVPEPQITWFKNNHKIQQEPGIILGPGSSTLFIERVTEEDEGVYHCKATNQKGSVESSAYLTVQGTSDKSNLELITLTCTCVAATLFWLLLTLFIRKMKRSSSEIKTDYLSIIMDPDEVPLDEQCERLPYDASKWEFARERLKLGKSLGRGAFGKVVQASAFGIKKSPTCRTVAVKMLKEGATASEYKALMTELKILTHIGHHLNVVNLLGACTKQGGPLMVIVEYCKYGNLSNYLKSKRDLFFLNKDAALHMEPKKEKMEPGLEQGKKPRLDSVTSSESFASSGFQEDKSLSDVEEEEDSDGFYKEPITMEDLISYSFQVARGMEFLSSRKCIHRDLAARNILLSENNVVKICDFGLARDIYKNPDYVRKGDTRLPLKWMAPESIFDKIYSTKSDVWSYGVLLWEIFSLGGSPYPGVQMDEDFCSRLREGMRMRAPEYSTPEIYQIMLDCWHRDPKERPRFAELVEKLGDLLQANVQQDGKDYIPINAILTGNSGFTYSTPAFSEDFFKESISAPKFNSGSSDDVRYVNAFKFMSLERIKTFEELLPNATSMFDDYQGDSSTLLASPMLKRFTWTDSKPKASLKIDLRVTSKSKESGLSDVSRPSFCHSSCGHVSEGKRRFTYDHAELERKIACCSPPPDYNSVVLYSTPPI", "percent of DMSO control binding": 100}, {"target": "HCK (UniProt P08631)", "percent of DMSO control binding": 100}, {"target": "RPS6KA5(Kin.Dom.1-N-terminal) (UniProt O75582)", "percent of DMSO control binding": 100}, {"target": "EPHB1 (UniProt P54762)", "percent of DMSO control binding": 100}, {"target": "LATS2 (UniProt Q9NRM7)", "percent of DMSO control binding": 89}, {"target": "PIK3CD (UniProt O00329)", "percent of DMSO control binding": 75}, {"target": "MYLK2 (UniProt Q9H1R3)", "percent of DMSO control binding": 100}, {"target": "RPS6KA5(Kin.Dom.2-C-terminal) (UniProt O75582)", "percent of DMSO control binding": 97}, {"target": "ERBB3 (UniProt P21860)", "percent of DMSO control binding": 97}, {"target": "CAMK1B (UniProt Q6P2M8)", "percent of DMSO control binding": 66}, {"target": "MEK1 (UniProt Q02750)", "percent of DMSO control binding": 62}, {"target": "GCN2(Kin.Dom.2,S808G)", "percent of DMSO control binding": 61}, {"target": "ERBB4 (UniProt Q15303)", "percent of DMSO control binding": 100}, {"target": "PIKFYVE (UniProt Q9Y2I7)", "percent of DMSO control binding": 83}, {"target": "STK36 (UniProt Q9NRP7)", "percent of DMSO control binding": 100}, {"target": "EPHB4 (UniProt P54760)", "sequence (P54760 whole entry)": "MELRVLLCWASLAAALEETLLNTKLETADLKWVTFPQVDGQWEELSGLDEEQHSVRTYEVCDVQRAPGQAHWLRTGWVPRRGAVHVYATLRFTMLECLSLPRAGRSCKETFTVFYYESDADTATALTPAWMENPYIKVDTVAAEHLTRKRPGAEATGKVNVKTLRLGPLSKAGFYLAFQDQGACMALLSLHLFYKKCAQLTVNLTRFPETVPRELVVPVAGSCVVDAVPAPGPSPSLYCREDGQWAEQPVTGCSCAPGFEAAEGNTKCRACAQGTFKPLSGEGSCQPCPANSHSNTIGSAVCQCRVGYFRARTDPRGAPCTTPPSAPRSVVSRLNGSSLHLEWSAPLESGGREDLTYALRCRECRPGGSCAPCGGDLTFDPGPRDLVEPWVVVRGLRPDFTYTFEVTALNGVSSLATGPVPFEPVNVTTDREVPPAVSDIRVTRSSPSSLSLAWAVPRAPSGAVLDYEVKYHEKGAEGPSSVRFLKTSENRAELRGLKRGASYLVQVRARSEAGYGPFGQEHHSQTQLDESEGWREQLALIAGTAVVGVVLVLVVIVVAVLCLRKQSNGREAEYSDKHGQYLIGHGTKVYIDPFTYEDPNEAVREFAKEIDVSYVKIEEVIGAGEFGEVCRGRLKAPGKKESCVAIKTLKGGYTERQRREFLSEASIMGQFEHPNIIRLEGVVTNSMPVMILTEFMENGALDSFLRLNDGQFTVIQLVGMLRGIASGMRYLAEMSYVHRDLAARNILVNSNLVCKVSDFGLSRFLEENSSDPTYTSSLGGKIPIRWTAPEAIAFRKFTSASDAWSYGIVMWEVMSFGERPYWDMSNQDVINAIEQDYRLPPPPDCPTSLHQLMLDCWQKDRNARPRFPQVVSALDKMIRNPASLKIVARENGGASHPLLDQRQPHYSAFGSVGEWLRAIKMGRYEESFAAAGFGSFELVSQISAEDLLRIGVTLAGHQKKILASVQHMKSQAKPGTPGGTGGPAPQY", "percent of DMSO control binding": 100}, {"target": "RSK4(Kin.Dom.1-N-terminal)", "percent of DMSO control binding": 70}, {"target": "SRMS (UniProt Q9H3Y6)", "percent of DMSO control binding": 70}, {"target": "ZAK (UniProt Q9NYL2)", "sequence (Q9NYL2 whole entry, looked up)": "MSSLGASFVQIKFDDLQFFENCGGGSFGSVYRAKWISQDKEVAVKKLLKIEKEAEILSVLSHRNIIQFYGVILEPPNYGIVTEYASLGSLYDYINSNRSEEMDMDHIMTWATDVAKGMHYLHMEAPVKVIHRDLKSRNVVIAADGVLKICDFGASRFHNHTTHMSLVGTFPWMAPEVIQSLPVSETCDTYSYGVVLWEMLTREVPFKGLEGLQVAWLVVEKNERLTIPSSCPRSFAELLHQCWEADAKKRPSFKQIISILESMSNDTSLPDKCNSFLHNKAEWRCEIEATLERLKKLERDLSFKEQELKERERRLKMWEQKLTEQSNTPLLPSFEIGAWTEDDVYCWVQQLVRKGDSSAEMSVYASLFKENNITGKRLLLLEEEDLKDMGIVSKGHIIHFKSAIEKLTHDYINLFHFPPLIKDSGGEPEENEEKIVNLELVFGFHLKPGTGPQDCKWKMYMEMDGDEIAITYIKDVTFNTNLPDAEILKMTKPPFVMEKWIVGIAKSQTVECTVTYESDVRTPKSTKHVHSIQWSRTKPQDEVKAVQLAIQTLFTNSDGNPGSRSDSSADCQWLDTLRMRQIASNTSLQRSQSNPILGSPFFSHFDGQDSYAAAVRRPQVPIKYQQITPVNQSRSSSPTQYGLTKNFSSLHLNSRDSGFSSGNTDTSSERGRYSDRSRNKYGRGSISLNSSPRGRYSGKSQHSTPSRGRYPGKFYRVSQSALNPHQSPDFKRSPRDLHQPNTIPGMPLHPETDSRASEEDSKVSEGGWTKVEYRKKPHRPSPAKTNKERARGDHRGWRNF", "percent of DMSO control binding": 81}, {"target": "IGF1R (UniProt P08069)", "percent of DMSO control binding": 100}, {"target": "SgK110 (UniProt P0C264)", "percent of DMSO control binding": 100}, {"target": "BIKE (UniProt Q9NSY1)", "percent of DMSO control binding": 7.4}, {"target": "DAPK2 (UniProt Q9UIK4)", "sequence (Q9UIK4 whole entry, looked up)": "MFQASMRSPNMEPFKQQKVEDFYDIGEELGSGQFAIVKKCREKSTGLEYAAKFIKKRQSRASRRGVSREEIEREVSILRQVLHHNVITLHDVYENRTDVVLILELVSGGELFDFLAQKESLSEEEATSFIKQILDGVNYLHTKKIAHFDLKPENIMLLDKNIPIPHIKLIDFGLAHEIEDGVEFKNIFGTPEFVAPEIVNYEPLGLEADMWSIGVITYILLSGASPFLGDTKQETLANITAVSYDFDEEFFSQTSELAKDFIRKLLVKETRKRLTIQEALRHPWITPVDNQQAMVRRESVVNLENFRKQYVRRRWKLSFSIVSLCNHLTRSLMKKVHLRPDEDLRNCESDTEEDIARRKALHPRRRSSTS", "percent of DMSO control binding": 16}, {"target": "IKK-epsilon (UniProt Q14164)", "percent of DMSO control binding": 57}, {"target": "PRKD3 (UniProt O94806)", "percent of DMSO control binding": 100}, {"target": "ALK(C1156Y) (UniProt Q9UM73)", "percent of DMSO control binding": 57}, {"target": "PFTAIRE2 (UniProt Q96Q40)", "percent of DMSO control binding": 100}, {"target": "PIP5K1A (UniProt Q99755)", "percent of DMSO control binding": 17}, {"target": "SYK (UniProt P43405)", "percent of DMSO control binding": 100}, {"target": "TTK (UniProt P33981)", "percent of DMSO control binding": 75}, {"target": "PRKCH", "percent of DMSO control binding": 100}, {"target": "ERK3 (UniProt Q16659)", "sequence (Q16659 whole entry)": "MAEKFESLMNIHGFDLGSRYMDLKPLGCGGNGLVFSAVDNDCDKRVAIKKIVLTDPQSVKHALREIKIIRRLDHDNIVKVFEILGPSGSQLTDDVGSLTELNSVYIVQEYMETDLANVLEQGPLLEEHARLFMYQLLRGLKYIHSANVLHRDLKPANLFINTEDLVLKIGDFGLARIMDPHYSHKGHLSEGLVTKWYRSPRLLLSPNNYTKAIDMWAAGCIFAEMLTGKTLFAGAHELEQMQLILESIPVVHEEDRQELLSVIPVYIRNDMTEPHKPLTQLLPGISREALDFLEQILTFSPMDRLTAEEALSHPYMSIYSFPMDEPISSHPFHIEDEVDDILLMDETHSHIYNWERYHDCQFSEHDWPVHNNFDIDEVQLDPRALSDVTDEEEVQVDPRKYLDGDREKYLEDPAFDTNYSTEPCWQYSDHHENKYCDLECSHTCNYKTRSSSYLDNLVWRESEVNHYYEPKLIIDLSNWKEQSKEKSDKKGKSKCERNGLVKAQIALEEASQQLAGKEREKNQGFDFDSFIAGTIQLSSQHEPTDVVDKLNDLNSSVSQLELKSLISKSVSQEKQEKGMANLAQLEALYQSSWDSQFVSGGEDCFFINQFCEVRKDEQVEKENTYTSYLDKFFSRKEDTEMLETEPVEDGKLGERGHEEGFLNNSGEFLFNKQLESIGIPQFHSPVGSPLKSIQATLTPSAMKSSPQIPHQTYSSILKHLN", "percent of DMSO control binding": 100}, {"target": "AMPK-alpha1 (UniProt Q13131)", "sequence (Q13131 whole entry, looked up)": "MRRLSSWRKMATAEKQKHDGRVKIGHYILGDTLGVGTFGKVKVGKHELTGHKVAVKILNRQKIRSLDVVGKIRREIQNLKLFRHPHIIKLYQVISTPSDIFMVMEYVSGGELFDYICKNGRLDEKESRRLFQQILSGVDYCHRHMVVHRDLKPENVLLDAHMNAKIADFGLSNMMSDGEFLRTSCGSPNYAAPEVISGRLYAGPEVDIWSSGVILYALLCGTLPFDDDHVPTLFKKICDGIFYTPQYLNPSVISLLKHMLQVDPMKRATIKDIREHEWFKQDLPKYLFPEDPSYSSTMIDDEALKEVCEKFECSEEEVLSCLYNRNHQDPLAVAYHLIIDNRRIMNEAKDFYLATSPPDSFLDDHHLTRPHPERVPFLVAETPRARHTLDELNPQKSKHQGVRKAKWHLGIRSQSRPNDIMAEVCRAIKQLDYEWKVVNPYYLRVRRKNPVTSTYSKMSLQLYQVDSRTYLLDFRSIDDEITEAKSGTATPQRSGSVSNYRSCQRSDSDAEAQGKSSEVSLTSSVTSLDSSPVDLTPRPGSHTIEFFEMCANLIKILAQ", "percent of DMSO control binding": 100}, {"target": "PKN2 (UniProt Q16513)", "percent of DMSO control binding": 100}, {"target": "PKNB(M.tuberculosis)", "percent of DMSO control binding": 61}, {"target": "PFPK5(P.falciparum)", "percent of DMSO control binding": 100}, {"target": "MTOR (UniProt P42345)", "percent of DMSO control binding": 87}]}]}
